TDP1 block = blocks human tyrosyl-DNA phosphodiesterase 1 | AID 485290 | Q9NUW8 | 350,000 compounds, 0.28% hits | Potency, µM (titrated, usually from 130 µM), for inactives: top-dose activity change, negative = inhibition, actives largely listed as inhibitors | recombinant TDP1, AlphaScreen DNA substrate cleavage; further: potency means the concentration at half of the fitted maximal effect; on the % scale 0 is the no-effect control and ±100 the full control effect; nearly all actives have a fitted effect of over 40% in size
Target sequence (Q9NUW8 whole entry, looked up): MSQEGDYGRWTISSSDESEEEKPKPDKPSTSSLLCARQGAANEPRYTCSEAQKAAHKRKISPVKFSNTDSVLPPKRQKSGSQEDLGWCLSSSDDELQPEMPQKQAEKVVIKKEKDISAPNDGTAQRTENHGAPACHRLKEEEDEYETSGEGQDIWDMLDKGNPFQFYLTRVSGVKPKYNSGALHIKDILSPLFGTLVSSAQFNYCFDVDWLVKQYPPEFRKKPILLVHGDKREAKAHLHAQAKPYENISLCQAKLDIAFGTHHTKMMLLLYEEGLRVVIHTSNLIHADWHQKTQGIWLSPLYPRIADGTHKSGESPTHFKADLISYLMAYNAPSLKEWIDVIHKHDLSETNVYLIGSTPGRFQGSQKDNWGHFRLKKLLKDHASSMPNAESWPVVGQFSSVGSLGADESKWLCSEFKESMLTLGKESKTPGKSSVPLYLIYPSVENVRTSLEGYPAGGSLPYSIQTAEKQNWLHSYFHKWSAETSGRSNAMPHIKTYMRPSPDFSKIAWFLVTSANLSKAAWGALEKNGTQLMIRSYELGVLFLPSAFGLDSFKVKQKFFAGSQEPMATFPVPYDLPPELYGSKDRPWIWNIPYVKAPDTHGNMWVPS
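AlphaScreen read-out: signal falls as enzyme removes the 3' tyrosine-FITC from a 5'-biotinylated DNA oligo (15 nM, 5 min, RT). Enzyme was E. coli-made recombinant Tdp1 at 1 nM, exposed to compound for 15 min beforehand; beads 10 ug/ml, 10 min.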
DT40 TDP1 no CPT = qHTS for Inhibitors of human tyrosyl-DNA phosphodiesterase 1 (TDP1): qHTS in cells in absence of CPT; Potency, µM (top dose mostly 46.2 µM), inactives show top-dose activity change, negative = growth inhibition, hits mostly inhibitors; AID 686978, 2013; DT40 Tdp1-/- hTDP1 cells, no CPT, ATP luminescence, 48 h; 420,000 compounds, 15% hits; further: potency means the concentration at half of the fitted maximal effect; on the % scale 0 is the no-effect control and ±100 the full control effect; nearly all actives have a fitted effect of over 55% in size
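Seeded 400 DT40-hTDP1 cells/well (vehicle DMSO, no 20 nM CPT); pinned compounds; ≥48 hr at 37 °C; CellTiter-Glo luminescence as viability measure.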
IL-1B inflam inh = inhibitors of inflammasome signaling (IL-1 beta secretion) | AID 743279 | activity change, % at 57.5 µM | 360,000 compounds, 4.7% hits | THP-1 LPS/ATP IL-1B secretion, AlphaLISA, 16 h; active compounds read low; in the data active means activity change below about -50%; inconclusive means mostly about -30% to -49%; further: on the % scale 0 is the no-effect control and ±100 the full control effect
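Secreted IL-1B measured by AlphaLISA bead assay after 16 h compound exposure of THP-1 cells; compounds (final up to 57.5 uM) added 1 h before LPS (250 ng/mL) and ATP (1.25 mM) stimulation; lower signal means less secretion.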
DT40 TDP1 CPT = growth inhibition of DT40 Tdp1-/-;hTDP1 cells with camptothecin (screen for TDP1 inhibitors); Potency, µM (highest dose often 46.2 µM), for the others: at the top dose activity change, negative = growth inhibition, most hits filed as inhibitors; chicken DT40 Tdp1-/-;hTDP1 cells + 20 nM CPT, ATP luminescence, 48 h; AID 686979; 420,000 compounds, 12% hits; further: potency means the concentration at half of the fitted maximal effect; on the % scale 0 is the no-effect control and ±100 the full control effect; nearly all actives have a fitted effect of over 55% in size
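Chicken DT40 Tdp1-/- cells stably complemented with human TDP1 were seeded at 400 cells/well in medium containing 20 nM camptothecin, exposed to pin-transferred compounds, and grown at 37 °C for at least 48 hr. Viability was read as ATP luminescence.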
HepG2 tox = counter-screen for TGF-b inhibitors: cytotoxicity in HepG2 cells | HepG2 CAGA-GFP viability, ATP luminescence, 18 h | Potency, µM (top dose mostly 46.1 µM), without a hit: at the highest dose activity change, negative = cytotoxicity, usual class: cytotoxic | 410,000 compounds, 0.76% hits; further: potency means the concentration at half of the fitted maximal effect
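CellTiter-Glo luminescence gave cytotoxicity after 18 hours at 37 degrees C. The cells were HepG2 CAGA-GFP in 1% FBS DMEM, stimulated with 500 pg/mL TGF-beta after compound addition. %Activity was normalised to no-cell wells (complete cell-killing) and DMSO (no toxicity), and curves were fitted and classified.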
TGFb SMAD3 inh = TGF-b pathway inhibition | HepG2 CAGA-GFP TGF-b/SMAD3 reporter, GFP fluorescence, 18 h; TGF-beta stimulated, 500 pg/mL final | 410,000 compounds, 1.2% hits | Potency, µM (doses to about 46.1 µM), for inactives: at the highest dose activity, negative = inhibition, hits mostly inhibitors; further: potency means the concentration at half of the fitted maximal effect; on the % scale 0 is the no-effect control and ±100 the full control effect; nearly all actives have a fitted effect of over 65% in size
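TGF-beta reporter screen: HEPG2 CAGA-GFP, 1% FBS, 500 pg/mL TGF-beta final, 18 h; per-cell GFP summed per well; curves fitted and categorized by class.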
* hit, by the source's call; ? = inconclusive; . = no result shown; [ ] = another dose, or the depositor's remark. In the library only some 18% were active in any assay of this set; here they are far more common. Unless noted, the call rests on the fitted dose curve; in most records, active means well fitted curve in the direction sought with a large enough effect; inconclusive means small, poorly fitted or top-dose-only effect, or another doubt; inactive means no such curve, though single readings can be large; an effect the other way counts as inactive or inconclusive.

SMILES	TDP1 block	DT40 TDP1 no CPT	IL-1B inflam inh	DT40 TDP1 CPT	HepG2 tox	TGFb SMAD3 inh
CCCCOc1ccc(C(=O)OC2CC(C)N(C)CC2C)cc1 (configuration not stated)	2.1%	16.4µM*	-53.6*	?	-36.8%	11.8%
Cc1ccc(Nc2nc(OC(C(F)(F)F)C(F)(F)F)nc(N3CCOCC3)n2)cc1	-2.1%	14.6µM*	-80.4*	?	-37.4%	24.9%
CCN(CC)c1c([N+](=O)[O-])ncn1C	3.9%	-0.2%	15.1	-6.5%	10.1%	?
Cc1ccccc1-c1noc(-c2ccccc2C(=O)NCc2ccco2)n1	0.0%	18.4µM*	?	?	-37.1%	-3.4%
CC(=O)c1c[nH]c(C(=O)NCC2CCCO2)c1 (configuration not stated)	1.1%	-4.2%	-5.6	-2.5%	4.5%	?
CN(C1CCCCC1)S(=O)(=O)c1ccc2c(c1)c(=O)c(C(=O)NCCc1ccc(Cl)cc1)cn2C	-2.3%	20.6µM*	.	?	-2.0%	-7.6%
Cn1c(C(=O)NCCc2ccccc2)cc2cc(S(=O)(=O)N3CCCCC3)ccc21	5.4%	?	.	14.6µM*	-28.5%	?
CC(=O)N1c2ccc(Cl)cc2C2C=CCC2C1c1cccc2ccccc12 (configuration not stated)	0.0%	?	?	23.1µM*	-57.6%	?
COc1cc(NC(=O)c2ccc(C)cc2)c(OC)cc1NC(=O)CN1CCCCC1	5.5%	29.1µM*	?	20.6µM*	-37.3%	-5.0%
Cc1ccc(C)n1-c1ccc(N2CCOCC2)c(Br)c1	5.3%	14.6µM*	?	18.4µM*	-9.9%	-20.5%
COc1ccccc1N(C)S(=O)(=O)c1ccc(Cl)c(C(=O)OCc2c(C)noc2C)c1	-2.6%	23.1µM*	?	?	-13.4%	-5.9%
Cc1ccc(Cn2ccn(Cc3ccccc3C)c(=O)c2=O)cc1	2.6%	-26.9%	.	-19.0%	-5.6%	-3.1%
Cn1nnnc1SCc1ccc(C(=O)Nc2nccs2)cc1	5.5%	-23.7%	-25.3	-0.5%	-1.3%	?
CCN(CC(=O)Nc1c(F)cccc1F)C(=O)Cc1ccc2c(c1)OCCO2	0.7%	-2.6%	-9.7	-15.4%	-3.5%	6.5%
Cn1c(SCC(=O)NCc2ccco2)nnc1-c1cccc(NC(=O)c2ccccc2)c1	.	-1.8%	.	-9.2%	-24.5%	-7.7%
COc1ccc2nc(NC(=O)C3CCCN(S(=O)(=O)c4cccc5nsnc45)C3)sc2c1 (configuration not stated)	7.9%	16.4µM*	?	?	-8.2%	-4.3%
O=C1COc2cc(S(=O)(=O)CCC(=O)NC3CCCCC3)c(Cl)cc2N1	-3.9%	.	.	.	-23.0%	16.1%
O=C(CSC1=NS(=O)(=O)c2cc(F)ccc2N1)NCc1ccc(F)cc1	2.4%[0.505 µM]	-8.6%	16.0	13.2%	0.8%	-1.8%
Cc1cc(OCC(=O)NNC(=O)c2cnccn2)cc(C)c1Cl	4.0%	5.8µM*	46.0	10.3µM*	13.4%	0.4%
COc1ccc(NC(=O)c2c(-c3ccc(C)cc3)nnc3ccccc23)cc1Cl	5.3%	-13.5%	.	5.5%	-12.0%	-11.4%
COc1cnc(-c2ccccn2)nc1Oc1ccccc1Cl	5.6%	?	1.8	?	-16.0%	-15.0%
Cc1ccc(NC(=O)C2CCCN(c3ncnc4c3nc3n4CCCCC3)C2)cc1F (configuration not stated)	6.2%	23.1µM*	.	18.4µM*	-12.6%	-22.4%
CC(=O)CC1(O)C(=O)Nc2ccccc21 (configuration not stated)	5.5%	11.6%	11.4	-3.8%	-5.2%	5.6%
Cc1ccccc1C(=O)NNC(=S)Nc1cccc(C(F)(F)F)c1	8.0%	23.1µM*	-1.6	?	10µM*	?
CC(=O)N1CCc2cc(S(=O)(=O)NCCC(=O)Nc3cccc(C)c3)ccc21	0.0%	-19.3%	45.4	-15.4%	-1.4%	-8.2%
SMILES	TDP1 block	DT40 TDP1 no CPT	IL-1B inflam inh	DT40 TDP1 CPT	HepG2 tox	TGFb SMAD3 inh
O=c1c2ccccc2c2ccccc2c(=O)n1Cc1ccco1	4.2%	-11.4%	-4.5	-28.4%	-15.6%	-14.2%
CCCCCCCCN1C(=O)[C@H](CC(=O)NCc2cccc3ccccc23)C[C@@]2(C(=O)OC)CC(C)(C)CC=C12	.	11.6µM*	0.3	-66.7%	.	.
CCOC(=O)c1cccc(NC(=O)CCS(=O)(=O)c2ccc3c(c2)CCN3C(=O)CC)c1	7.0%	-29.0%	.	?	-30.1%	0.0%
CCOC(=O)N1CCN(C(=O)c2cccn3c(=O)c4cc(Cl)ccc4nc23)CC1	4.0%	-8.9%	25.4	11.5%	-14.7%	-11.6%
CC1(C)NC(=O)N(CC(=O)Nc2ccc(-n3cnnn3)cc2)C1=O	-0.6%	-3.5%	4.4	-1.5%	-4.1%	-16.2%
Cc1ccccc1NC(=O)Nc1nc2ccc(S(C)(=O)=O)cc2s1	3.0%	-16.4%	-3.6	9.9%	-15.9%	-1.1%
Cn1nc(C(=O)Nc2cccc(C(F)(F)F)c2)c2c1-c1ccccc1S(=O)(=O)C2	-1.3%	0.7%	.	-2.9%	0.3%	0.3%
O=C(Nc1ccccc1C(=O)OCc1cc(=O)n2ccsc2n1)c1cccc(F)c1	-1.2%	11.6µM*	.	18.4µM*	-8.5%	-1.1%
CC(C)(CC1(C)NC(=O)NC1=O)OCc1ccccc1 (configuration not stated)	.	7.0%	8.9	-0.3%	-1.3%	-1.9%
COc1cc2[nH]c(=S)nc(NCc3ccc(C)cc3)c2cc1OC	.	23.1µM*	-8.1	?	-18.4%	-4.3%
CN(Cc1ccccc1)C(=O)COC(=O)/C=C/c1ccco1	39.8µM*	-13.0%	-6.2	2.8%	9.7%	-3.8%
COc1cc2c(cc1OC)C(c1ccc([N+](=O)[O-])cc1)NC(=O)C2 (configuration not stated)	2.9%	-19.2%	-5.1	4.0%	2.0%	17.0%
C[C@@H]1CN([C@H](C)CO)C(=O)c2cccc(NC(=O)NC3CCCCC3)c2O[C@@H]1CN(C)C(=O)Nc1ccc(C(F)(F)F)cc1	3.1%	?	-66.9*	16.4µM*	17.8µM*	?
Oc1ccc(/C=N/Nc2ccc(C(F)(F)F)cn2)cc1	2.5%	-22.1%	-94.8*	?	-41.6%	?
